Data taken from PubChem BioAssay (NCI).
About 79,000 compounds went through this panel and 15% of them were active in at least one assay; those are over-represented in the sample as a whole. Active and inactive are the calls of the source. No stated cut-off is given here; in the data, active means growth inhibition above about 70%; inactive means the rest.

What was measured:
[1] = NCI Yeast Anticancer Drug Screen. Data for the rad52 strain (AID 147);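 further: 0% = growth of vehicle-treated control cultures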; settings: S. cerevisiae rad52 mutant growth inhibition, active compounds read high
Outline: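 Growth of repair-deficient yeast cells was compared between compound-treated and vehicle-treated cultures to give percent inhibition.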

[2] = NCI Yeast Anticancer Drug Screen. Data for the wt1 strain (AID 149);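 further: 0% = growth of vehicle-treated wt1 cultures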; settings: S. cerevisiae wt1 strain (SPY 50644) growth inhibition, active compounds read high
Outline: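 wt1 strain grown with compound or vehicle; inhibition taken from the growth difference.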

[3] = NCI Yeast Anticancer Drug Screen. Data for the rad50EPP+ strain (AID 151);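 further: 0% = growth of vehicle-treated control cultures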; settings: S. cerevisiae rad50 mutant strain, active compounds read high
Outline: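 Measured: growth inhibition of rad50EPP+ yeast. Reference: vehicle-treated controls. Screen uses strains with defined genetic alterations in DNA damage repair or cell cycle control.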

[4] = NCI Yeast Anticancer Drug Screen. Data for the mgt1 strain (AID 153); settings: S. cerevisiae mgt1 mutant growth inhibition, active compounds read high
Outline: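 Compounds were applied to mgt1 mutant yeast, and growth was then compared against vehicle-treated control cultures to give percent inhibition.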

[5] = NCI Yeast Anticancer Drug Screen. Data for the rad50 strain (AID 155);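 further: 0% = growth of vehicle-only cultures of the same strain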; settings: S. cerevisiae rad50 strain growth inhibition, active compounds read high
Outline: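 DNA repair mutant yeast, compound exposure, growth read-out; inhibition is taken relative to vehicle.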

[6] = NCI Yeast Anticancer Drug Screen. Data for the mec2-1 strain (AID 157); settings: S. cerevisiae mec2-1 strain, active compounds read high
Outline: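 Compounds were applied to mec2-1 yeast cells. Their growth was then compared with that of vehicle-treated cultures to give growth inhibition.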

[7] = NCI Yeast Anticancer Drug Screen. Data for the rad14 strain (AID 159);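 further: 0% = growth of vehicle-treated control cultures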; settings: S. cerevisiae rad14 strain growth inhibition, active compounds read high
Outline: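 DNA repair-defective yeast, compound-exposed; % growth inhibition derived by comparison with vehicle-treated controls.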

[8] = NCI Yeast Anticancer Drug Screen. Data for the sgs1 mgt1 strain (AID 161);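 further: 0% = growth of cultures given vehicle only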; settings: S. cerevisiae sgs1 mgt1 strain, active compounds read high
Outline: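 Percent growth inhibition was derived by comparing compound-exposed mutant yeast with vehicle-exposed cultures. The strain carries alterations in DNA damage repair.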

[9] = NCI Yeast Anticancer Drug Screen. Data for the CLN2oe strain (AID 163);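 further: 0% = growth of vehicle-only control cultures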; settings: S. cerevisiae CLN2oe strain, active compounds read high
Outline: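 Cells of an engineered yeast line with disturbed cell-cycle regulation are treated with compound. Inhibition of growth is then calculated relative to the vehicle-treated reference.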

[10] = NCI Yeast Anticancer Drug Screen. Data for the cln2 rad14 strain (AID 165);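 further: 0% = growth equal to vehicle treated cultures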; settings: S. cerevisiae cln2 rad14 strain, active compounds read high
Outline: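 Strain: cln2 rad14 yeast, altered in cell cycle control and DNA damage repair. Read-out: growth inhibition vs vehicle.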

[11] = NCI Yeast Anticancer Drug Screen. Data for the bub3 strain (AID 167); settings: S. cerevisiae bub3 mutant strain, active compounds read high
Outline: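 In this screen, a yeast mutant lacking normal mitotic checkpoint function is challenged with compound. Relative growth versus vehicle gives the inhibition value.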

[12] = NCI Yeast Anticancer Drug Screen. Data for the wt2 strain (AID 169);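 further: 0% = growth of vehicle-treated yeast cultures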; settings: S. cerevisiae wt2 strain growth inhibition, active compounds read high
Outline: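 Growth of compound-treated yeast is measured and expressed as inhibition relative to vehicle-only controls.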

[13] = NCI Yeast Anticancer Drug Screen. Data for the mlh1 strain (AID 171);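 further: 0% = growth of vehicle-treated control cultures of the same strain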; settings: S. cerevisiae mlh1 strain growth inhibition, active compounds read high
Outline: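 Test agents were incubated with yeast bearing a defined DNA damage repair or cell cycle control alteration; values are growth inhibition normalised to vehicle-treated cultures.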

[14] = NCI Yeast Anticancer Drug Screen. Data for the sgs1 strain (AID 173);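 further: 0% = growth of vehicle-only control cultures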; settings: S. cerevisiae sgs1 mutant, active compounds read high
Outline: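 Strain with an altered DNA repair or cell cycle pathway exposed to compound. Growth then measured. Value = inhibition versus vehicle control.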

[15] = NCI Yeast Anticancer Drug Screen. Data for the mlh1 rad18 strain (AID 175); settings: S. cerevisiae mlh1 rad18 strain growth inhibition, active compounds read high
Outline: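 A repair-deficient yeast strain is exposed to test compound, and growth is scored relative to vehicle-treated controls.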

[16] = NCI Yeast Anticancer Drug Screen. Data for the rad18 strain (AID 177); settings: S. cerevisiae rad18 mutant growth inhibition, active compounds read high
Outline: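 DNA-repair-defective yeast; compound treatment; growth inhibition scored against vehicle.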

[17] = at 5.0 µM (retest, dose inferred, filed as 0.5)
[18] = at 50.0 µM (retest, dose inferred, filed as 5.0)

Measured: growth inhibition

c1ccc2c(c1)sc1cc3ccncc3cc12
active: [1]; at 33.0 µM 94% | [1]; at 100.0 µM 98% | [2]; at 100.0 µM 94% | [3]; at 33.0 µM 94% | [3]; at 100.0 µM 99% | [4]; at 100.0 µM 94% | [5]; [17] 93% | [5]; at 33.0 µM 89% | [5]; [18] 94% | [5]; at 50.0 µM 97.7% | [5]; at 100.0 µM 98% | [6]; [18] 96% | [6]; at 50.0 µM 98.2% | [6]; at 100.0 µM 89% | [7]; at 100.0 µM 97% | [8]; [18] 93% | [8]; at 50.0 µM 98.1% | [9]; at 100.0 µM 91% | [10]; [18] 96% | [10]; at 50.0 µM 96.2% | [11]; [18] 95% | [11]; at 50.0 µM 97.3% | [11]; at 100.0 µM 94% | [12]; at 100.0 µM 91% | [13]; at 100.0 µM 95% | [14]; at 100.0 µM 97% | [15]; [18] 94% | [15]; at 50.0 µM 97.4% | [16]; at 100.0 µM 97%
inactive: [1]; at 1.2 µM -2% | [1]; at 3.7 µM 7% | [1]; at 11.0 µM 17% | [2]; at 1.2 µM -7% | [2]; at 3.7 µM -4% | [2]; at 11.0 µM -9% | [2]; at 33.0 µM 17% | [3]; at 1.2 µM 7% | [3]; at 3.7 µM 21% | [3]; at 11.0 µM 63% | [4]; at 1.2 µM -2% | [4]; at 3.7 µM -3% | [4]; at 11.0 µM -2% | [4]; at 33.0 µM 11% | [5]; at 1.2 µM -6% | [5]; at 3.7 µM 7% | [5]; at 11.0 µM 29% | [6]; at 1.2 µM 1% | [6]; at 3.7 µM -1% | [6]; [17] 15% | [6]; at 11.0 µM 11% | [6]; at 33.0 µM 8% | [7]; at 1.2 µM 2% | [7]; at 3.7 µM 7% | [7]; at 11.0 µM 16% | [7]; at 33.0 µM 36% | [8]; [17] 12% | [9]; at 1.2 µM -2% | [9]; at 3.7 µM 0% | [9]; at 11.0 µM 7% | [9]; at 33.0 µM 26% | [10]; [17] 16% | [11]; at 1.2 µM -12% | [11]; at 3.7 µM -7% | [11]; [17] -4% | [11]; at 11.0 µM 0% | [11]; at 33.0 µM 19% | [12]; at 1.2 µM -4% | [12]; at 3.7 µM -2% | [12]; at 11.0 µM -3% | [12]; at 33.0 µM 10% | [13]; at 1.2 µM 6% | [13]; at 3.7 µM -6% | [13]; at 11.0 µM -1% | [13]; at 33.0 µM 19% | [14]; at 1.2 µM -2% | [14]; at 3.7 µM -7% | [14]; at 11.0 µM -7% | [14]; at 33.0 µM 34% | [15]; [17] 8% | [16]; at 1.2 µM -3% | [16]; at 3.7 µM -1% | [16]; at 11.0 µM 5% | [16]; at 33.0 µM 22%

COC(=O)c1ccc(CCC2=CC(=O)C(Br)=CC2=O)cc1
active: [1]; at 100.0 µM 72% | [3]; at 100.0 µM 88% | [5]; [18] 99% | [6]; [18] 98% | [12]; at 33.0 µM 88% | [12]; at 100.0 µM 98% | [14]; at 100.0 µM 70% | [15]; [18] 99% | [15]; at 50.0 µM 91.8%
inactive: [1]; at 1.2 µM 17% | [1]; at 3.7 µM 35% | [1]; at 11.0 µM 47% | [1]; at 33.0 µM 52% | [2]; at 1.2 µM 4% | [2]; at 3.7 µM 3% | [2]; at 11.0 µM 4% | [2]; at 33.0 µM 12% | [2]; at 100.0 µM 28% | [3]; at 1.2 µM 2% | [3]; at 3.7 µM 37% | [3]; at 11.0 µM 42% | [3]; at 33.0 µM 62% | [4]; at 1.2 µM -6% | [4]; at 3.7 µM -1% | [4]; at 11.0 µM -4% | [4]; at 33.0 µM -7% | [4]; at 100.0 µM 24% | [5]; at 1.2 µM -3% | [5]; at 3.7 µM 14% | [5]; [17] 12% | [5]; at 11.0 µM 15% | [5]; at 33.0 µM 18% | [5]; at 50.0 µM 61.1% | [5]; at 100.0 µM 34% | [6]; at 1.2 µM -7% | [6]; at 3.7 µM -15% | [6]; [17] 44% | [6]; at 11.0 µM -12% | [6]; at 33.0 µM -12% | [6]; at 50.0 µM 68.2% | [6]; at 100.0 µM 19% | [7]; at 1.2 µM -6% | [7]; at 3.7 µM 1% | [7]; at 11.0 µM 5% | [7]; at 33.0 µM 8% | [7]; at 100.0 µM 54% | [8]; [17] 10% | [8]; [18] 0% | [8]; at 50.0 µM 20.3% | [9]; at 1.2 µM -11% | [9]; at 3.7 µM -5% | [9]; at 11.0 µM 10% | [9]; at 33.0 µM 7% | [9]; at 100.0 µM 35% | [10]; [17] 4% | [10]; [18] 14% | [10]; at 50.0 µM 38.7% | [11]; at 1.2 µM -20% | [11]; at 3.7 µM -11% | [11]; [17] 8% | [11]; at 11.0 µM -9% | [11]; at 33.0 µM -5% | [11]; [18] 6% | [11]; at 50.0 µM 23.1% | [11]; at 100.0 µM 29% | [12]; at 1.2 µM -12% | [12]; at 3.7 µM 7% | [12]; at 11.0 µM 39% | [13]; at 1.2 µM 0% | [13]; at 3.7 µM -4% | [13]; at 11.0 µM -5% | [13]; at 33.0 µM 5% | [13]; at 100.0 µM 56% | [14]; at 1.2 µM 8% | [14]; at 3.7 µM 26% | [14]; at 11.0 µM 34% | [14]; at 33.0 µM 35% | [15]; [17] 27% | [16]; at 1.2 µM -25% | [16]; at 3.7 µM -8% | [16]; at 11.0 µM -8% | [16]; at 33.0 µM -25% | [16]; at 100.0 µM 40%
